In the supplement of paper PMC6555819:

Assays:
Assay in all cases: PBM binding z-score (relative to random genomic background probes); higher = stronger binding; sequences stand for … in GC…GCGATTGACAGCGTAGAATGAAGG
[1] = test system: FXR:RXRa (NR concentration 270 nM, RXRa partner concentration 90 nM)
In short: (§1)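 Random background probes are the reference for binding z-scores. These scores derive from regression-normalized fluorescence on custom Agilent 4×180K protein-binding microarrays incubated 1 h with ligand-free nuclear receptor dimers. Binding was detected with antibodies against each partner (one per run).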

[2] = test system: LXRa:RXRa (NR concentration 270 nM, RXRa partner concentration 90 nM)
In short: as §1

[3] = test system: LXRa homodimer (NR concentration 270 nM)
In short: as §1

[4] = test system: LXRb:RXRa (NR concentration 270 nM, RXRa partner concentration 90 nM)
In short: as §1

[5] = test system: LXRb homodimer (NR concentration 270 nM)
In short: as §1

[6] = test system: PPARa:RXRa (NR concentration 270 nM, RXRa partner concentration 90 nM)
In short: as §1

[7] = test system: PPARg:RXRa (NR concentration 180 nM, RXRa partner concentration 90 nM)
In short: as §1

[8] = test system: PPARg:RXRa 270nM:90nM, anti-RXR (NR concentration 270 nM, RXRa partner concentration 90 nM)
In short: as §1

[9] = test system: PPARg:RXRa 30nM:10nM, anti-RXR (NR concentration 30 nM, RXRa partner concentration 10 nM)
In short: as §1

[10] = test system: PPARg:RXRa 90nM:30nM, anti-RXR (NR concentration 90 nM, RXRa partner concentration 30 nM)
In short: as §1

[11] = test system: PPARg:RXRa DBDmut IVT, anti-RXR (DBD mutation: RXRa K156A/R161A, NR concentration 270 nM, RXRa partner concentration 90 nM)
In short: as §1

[12] = test system: PPARg:RXRa IVT, anti-PPARg (NR concentration 270 nM, RXRa partner concentration 90 nM)
In short: as §1

[13] = test system: PPARg DBDmut:RXRa IVT, anti-PPARg (DBD mutation: PPARg1 K132A/R137A, NR concentration 270 nM, RXRa partner concentration 90 nM)
In short: as §1

[14] = test system: PPARg DBDmut IVT, anti-PPARg (DBD mutation: PPARg1 K132A/R137A, NR concentration 270 nM)
In short: as §1

[15] = test system: PPARg homodimer (NR concentration 180 nM)
In short: as §1

[16] = test system: PXR:RXRa (NR concentration 270 nM, RXRa partner concentration 90 nM)
In short: as §1

[17] = test system: PXR homodimer (NR concentration 270 nM)
In short: as §1

[18] = test system: RARa:RXR (NR concentration 270 nM, RXRa partner concentration 90 nM)
In short: as §1

[19] = test system: RARa homodimer (NR concentration 270 nM)
In short: as §1

[20] = test system: RARb:RXRa (NR concentration 270 nM, RXRa partner concentration 90 nM)
In short: as §1

Sequence	PBM binding z-score [1]	PBM binding z-score [2]	PBM binding z-score [3]	PBM binding z-score [4]	PBM binding z-score [5]	PBM binding z-score [6]	PBM binding z-score [7]	PBM binding z-score [8]	PBM binding z-score [9]	PBM binding z-score [10]	PBM binding z-score [11]	PBM binding z-score [12]	PBM binding z-score [13]	PBM binding z-score [14]	PBM binding z-score [15]	PBM binding z-score [16]	PBM binding z-score [17]	PBM binding z-score [18]	PBM binding z-score [19]	PBM binding z-score [20]
CCTATTAGGTGACCATAAGGGCAACCGAAGCTCG	0.883	0.519	-0.266	0.209	-0.299	1.81	1.73	1.56	0.344	0.657	5.2	4.27	0.935	-0.392	0.93	0.636	0.326	1.19	0.485	1.87
CCTACTGGGCTAAGGTCATTGATCAGTCAAAGCA	3.85	3.94	1.87	3.49	-0.0794	4.26	3.54	4.28	1.41	3.47	2.72	2.94	-0.43	-0.707	2.17	4.1	1.25	4.17	-0.024	3.5
CCTACTGGGCAACGAAAGGTCATTGATTCAGTGA	3.6	5.33	5.51	4.2	0.197	4.2	2.1	3.54	0.974	2.72	2.25	2.56	-0.412	0.102	3.81	5.18	1.89	5.49	2.52	3.96
CTCGAAAGGACGTGCTCAGGTGAGTATACCAAAC	0.0322	-0.223	-0.388	-0.196	-0.277	-0.124	0.136	-0.268	-0.294	-0.148	-0.218	-0.388	-0.653	-0.179	-0.0329	-0.345	-0.1	0.0274	-0.22	0.749
TCGAGTAGGTTACCAATGGGGCATTTAGCTTTCT	0.00953	1.35	-0.662	1.09	-0.721	1.22	0.144	1.33	1.33	1.2	3.03	2.59	-0.535	-0.583	-0.292	0.195	-0.763	0.343	-1.23	0.686
ATATGTAGGTTATCTGGTCATTCAGTTTGCGCAT	1.2	1.28	1.15	1.21	0.901	3.58	5.56	4.79	2.32	4.3	7.43	7.03	4.79	3.41	2.41	1.26	1.14	0.738	1.75	1.42
TCTATTAGTTGATTAGGTCAACCGAAACAGCGGA	1.7	2	1.49	2.02	1.35	2.94	1.16	3.19	3.91	3.59	2.89	3.1	1.43	1.8	2.28	2.03	0.923	2.56	1.9	2.73
TCTTGTCGATCAAAGGTTAAGAAAGCCGAAGCCT	1.41	1.95	0.175	1.9	0.245	3.76	5.79	6.32	5.47	6.64	1.37	2.3	-0.0137	0.486	0.668	1.62	-0.394	2.19	-0.0364	1.91
CCAGACAGGTGAGACGGTAACTCAGCCTCGATTA	-0.078	-0.00881	0.268	-0.263	-0.377	0.144	0.367	0.232	-0.249	-0.285	1.25	0.131	0.0493	-0.407	1	-0.403	0.193	-0.309	0.615	0.413
ACAGACAGGTGAGTGAAGGTATCTCAGCTGGACG	-0.3	-0.499	-0.504	-0.625	-0.39	0.116	0.581	-0.119	0.319	-0.0281	0.178	0.541	-0.168	-1.07	-0.226	-0.609	-0.293	-0.438	-0.61	0.255
CCTGCTAGGTCAATGGTCTGCTAAAGCAGCTCGC	2.61	2.26	-0.00615	1.78	-0.252	2.75	2.2	2.86	-0.129	1.83	4.23	3.5	-0.516	-0.86	1.16	0.731	-0.482	1.36	-0.721	3.78
TCTCGTAGGACACGAAAGGTCAGAGCTCGACATC	3.08	3.85	2.58	3.39	0.134	3.58	1.24	2.98	2.7	2.81	1.81	1.71	-0.191	0.17	3.44	3.94	0.393	4.37	1.1	4.02
TCGAGTAGGTTAGTCGGGGCATTGAGCCAACATA	-0.211	-0.326	-0.78	0.048	-1.23	0.416	-0.175	0.835	1	0.777	2.07	2.19	-0.804	-1.03	-0.25	-0.121	-0.392	0.186	-0.979	0.355
ATCGAAAGGTAGACGAGGTGAGTATACACCGTTT	0.276	-0.145	-0.253	-0.306	-0.37	0.231	0.859	0.249	0.55	0.0652	0.012	0.628	0.703	0.518	0.162	-0.0156	-0.144	0.31	0.224	0.438
GCAGACAGGTGAAACCCAGGTAACTCAGGGTGGC	0.292	-0.00475	-0.738	-0.364	-0.909	0.818	0.657	-0.0881	-0.673	-0.524	0.362	0.476	-0.384	-0.363	-0.871	-0.19	-0.863	0.261	-1.14	0.645
